Consider 12 compounds from PubChem BioAssay.

Results filed as inconclusive are left out. Active and inactive are the calls of the source.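 Rule for the calls, unless noted: active = normalized viability below 100% at a tested concentration; inactive = the rest.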

Assay [1] can be described thus: growth inhibition of DIPG glioma cells, dose response, cell-based, SU-DIPG-XVII, MIPE5.0, CellTiter-Glo, qHTS (AID 1347060; cut-off not given, nearly all actives have AC50 up to about 26 µM;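 for AC50: cells exposed to compound for 48 hours before viability readout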). The following applies: SU-DIPG-XVII viability, CellTiter-Glo ATP luminescence. For orientation: In ATP-based viability assays light output follows the ATP content of the culture.
A short description of assay [2]: growth inhibition of DIPG glioma cells, dose response, cell-based, SU-DIPG-XIII, MIPE4.0, CellTiter-Glo, qHTS (AID 1347061; cut-off not given, nearly all actives have AC50 up to about 37 µM;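 note: cells exposed to compound for 48 hours before readout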). The following applies: SU-DIPG-XIII viability, CellTiter-Glo ATP luminescence.
Assay [3] is described as follows: growth inhibition of DIPG glioma cells, dose response, cell-based, SU-DIPG-IV, MIPE4.0, CellTiter-Glo, qHTS (AID 1347063; cut-off not given, nearly all actives have AC50 up to about 30 µM;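 note: compound exposure lasted 48 hours before the viability readout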). The following applies: SU-DIPG-IV viability, CellTiter-Glo ATP luminescence.
Assay [4] can be described thus: growth inhibition of DIPG glioma cells, dose response, cell-based, SU-DIPG-XIII, MIPE5.0, CellTiter-Glo, qHTS (AID 1347064; cut-off not given, nearly all actives have AC50 up to about 23 µM;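 for AC50: cells exposed to compound for 48 hours before the viability read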). The following applies: SU-DIPG-XIII viability, CellTiter-Glo ATP luminescence.
The nature of assay [5]: viability loss in pontine glioma line – cell-based, SU-DIPG-XXV, MIPE5.0, CellTiter-Glo, qHTS, dose response (AID 1347065; cut-off not given, nearly all actives have AC50 up to about 26 µM;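 note: cells exposed to compound for 48 hours before ATP readout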). The following applies: CellTiter-Glo ATP luminescence.
A short description of assay [6]: SU-DIPG-VI glioma cell viability, MIPE4.0 library, CellTiter-Glo luminescence, qHTS (AID 1347066; cut-off not given, nearly all actives have AC50 up to about 30 µM;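 note: cells exposed to compound for 48 hours before readout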). The following applies: CellTiter-Glo ATP luminescence.
Assay [7] in a line: JHH-DIPG-1 glioma cell viability, MIPE5.0 library, CellTiter-Glo luminescence, qHTS (AID 1347067; cut-off not given, nearly all actives have AC50 up to about 26 µM;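 note: cells exposed to compound for 48 hours before readout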). The following applies: JHH-DIPG-1 glioma viability, CellTiter-Glo ATP luminescence.
Assay [8] is described as follows: SU-DIPG-XXV glioma cell viability, MIPE5.0 library, qHTS (AID 1347068; cut-off not given, nearly all actives have IC50 up to about 30 µM;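 for IC50: cells exposed to compound for 48 hours before viability readout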). A general note: In qHTS, concentration-response curves come from the screen itself.
Assay [9] can be described thus: growth inhibition of DIPG glioma cells, dose response, cell-based, JHH-DIPG-1, MIPE4.0, CellTiter-Glo, qHTS (AID 1347062; cut-off not given, nearly all actives have AC50 up to about 27 µM;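 for AC50: cells exposed to compound for two days before readout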). The following applies: JHH-DIPG-1 viability, CellTiter-Glo ATP luminescence.
Assay [10] can be described thus: sensitizers of A549 cells to miR-34 induction, primary screen, imaging, A549 dox-inducible miR-34, nuclei and caspase counts (AID 1347080;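 active = compounds whose cell count with miR-34 switched on is under 0.7 times the count with it off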). The following applies: A549 miR-34 inducible, Hoechst nuclei count, 48 h.
A short description of assay [11]: survival rescue of mitochondrial mutant cells in low glucose, primary screen, MELAS cybrids, Rieske KO mouse fibroblasts, CellTiter-Glo (AID 1508586;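 active = mean z-score across replicates of 1.96 or higher in either the MELAS or the Rieske mutant cell line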;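 note: z relative to plate mean and SD of compound and empty wells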).
The nature of assay [12]: modifiers of HSF1 nuclear foci, imaging, Selleck Cancer Library (AID 1347162; in the data active = plate-normalised HSF1 focus index below about 0.46). The following applies: human cells, at 10 µM; SSMD: measured here: HSF1 foci SSMD mean; cell count: measured here: cell number; plate-normalised HSF1 focus index: stronger effect = lower value.
Assay [13] is described as follows: ovarian cancer cell viability with rucaparib, profiling panel, oncology-focused library, rucaparib conditional (AID 1508598). The following applies: patient-derived ovarian cancer cells, CellTiter-Glo viability, 144 h, stronger effect = lower value.
The mark [14] stands for this setting: stronger effect = lower value, cell number ratio, induced over uninduced.
The mark [15] stands for this setting: measured here: relative caspase fold change +Dox/-Dox.
Where [16] appears, read: measured here: total cells with miR-34 induction, stronger effect = lower value.
Where [17] appears, read: measured here: total cells without miR-34 induction.
[18] abbreviates: MELAS cybrid survival, CellTiter-Glo 48 h, stronger effect = higher value.
Where [19] appears, read: Rieske KO mouse fibroblast survival, CellTiter-Glo 72 h.

Broadly, the AC50 is the midpoint of the concentration-response curve, whichever way the signal moves. A word on the IC50: it is the concentration needed to halve the response being measured. For `Cc1cc(Nc2nc(N[C@@H](C)c3ccc(F)cc3)c(C#N)cc2F)n[nH]1`, the AC50 in assay [1] was 0.934 µM (active); in [2], 20.9 µM (active); in assay [3], 5.9 µM (active); in assay [4] it was 4.68 µM (active); in assay [5], 1.32 µM (active); in assay [6], 23.5 µM (active). In addition, the concentration at half-maximal activity (AC50) in assay [7] is 5.9 µM (active). Also, in assay [8], the IC50 is 5.25 µM (active).

`Cn1cnc2c(F)c(Nc3ccc(Br)cc3F)c(C(=O)NOCCO)cc21`: the AC50 is 3.72 µM (active) in assay [1]; 4.18 µM (active) in [2]; 6.62 µM (active) in assay [9]; 5.25 µM (active) in assay [5]; 0.833 µM (active) in assay [7]. The result in assay [6] was inactive. Further, the figures for the fold change in assay [10] (setting [14]) and in assay [10] (setting [15]) were 0.958 (inactive) and 0.664, respectively. Besides, the cell count in assay [10] (setting [16]) came out at 4350; in assay [10] (setting [17]) it was 4540. The results for the z-score in assay [11] (setting [18]) and in assay [11] (setting [19]) were 0.0149 (inactive) and -0.207, respectively.

On to `O=C1CCCC2=C1C(c1[nH]ncc1Cl)N=C(Nc1nc3ccccc3o1)N2` (centres undefined), for which the result in [1], in assay [2], in [9], in [6], in [7] and in assay [8] was inactive.

In the case of `Cc1c(CN2CCN(S(C)(=O)=O)CC2)sc2c(N3CCOCC3)nc(-c3cnc(N)nc3)nc12`, the half-maximal activity concentration (AC50) is 0.661 µM (active) in assay [1]; 0.332 µM (active) in [2]; 0.0235 µM (active) in [3]; 0.525 µM (active) in [4]; 0.166 µM (active) in assay [5]; 0.526 µM (active) in assay [6]. Besides, in assay [7], the AC50 is 1.05 µM (active).

Take `Cc1nc(NC(=O)N2CCC[C@H]2C(N)=O)sc1-c1ccnc(C(C)(C)C(F)(F)F)c1`: the half-maximal activity concentration (AC50) in [1] is 5.9 µM (active); in assay [2], 1.87 µM (active); in assay [3], 1.05 µM (active); in assay [4], 4.68 µM (active); in [5], 3.32 µM (active); in assay [6] it was 1.66 µM (active).

As for `Cc1cc([C@@H](C)Nc2ccccc2C(=O)O)c2nc(N3CCOCC3)cc(=O)n2c1`, the AC50 in assay [1] is 16.6 µM (active); in [2] it was 42.9 µM (active); in assay [3], 12.1 µM (active); in assay [4] it was 14.8 µM (active); in assay [5], 14.8 µM (active); in assay [6] it was 38.2 µM (active).

Turning to `Nc1ccc(C(=O)c2cc3c(ccc4ccccc43)[nH]2)cc1`, the AC50 in [1] was 3.82 µM (active); in assay [2], 23.5 µM (active); in assay [9], 8.33 µM (active); in [5] it was 2.15 µM (active); in assay [7], 5.39 µM (active).

By viability is commonly meant a read-out of living cells in per cent, often relative to untreated cells. As for `O=C(O)CCC1CCC(c2cc(F)ccc2F)(S(=O)(=O)c2ccc(Cl)cc2)CC1` (centres undefined), the compound was classed as inactive in assay [1], in assay [4] and in assay [7]. Moreover, the AC50 is 18.7 µM (active) in assay [2], 16.6 µM (active) in assay [9] and 6.62 µM (active) in assay [6]. For the same compound, the fold change was 0.867 (inactive) in [10] (setting [14]) and 0.588 in [10] (setting [15]). For the same compound, the cell count in [10] (setting [16]) turned out to be 8810; in [10] (setting [17]), 10200; in assay [12], 7050. Also, the SSMD in assay [12] was found to be 1.51. Besides, the plate-normalised HSF1 focus index in [12] was 1.09 (inactive). In addition, the z-score is -0.308 (inactive) in assay [11] (setting [18]) and 0.781 in assay [11] (setting [19]). Also, the viability in [13] (at 0.000305 µM, OCI-C5x cells, with rucaparib 10 µM, 100% = cells with rucaparib alone) is 114% (inactive); in assay [13] (at 0.000305 µM, OCI-C5x cells, without rucaparib), 121% (inactive); in assay [13] (at 0.000305 µM, OCI-P5x cells, with rucaparib 20 µM, 100% = cells with rucaparib alone) it was 110% (inactive); in assay [13] (at 0.000305 µM, OCI-P5x cells, without rucaparib), 108% (inactive); in assay [13] (at 0.00122 µM, OCI-C5x cells, with rucaparib 10 µM, 100% = cells with rucaparib alone), 123% (inactive); in assay [13] (at 0.00122 µM, OCI-C5x cells, without rucaparib) it was 121% (inactive). Further, the viability in assay [13] (at 0.00122 µM, OCI-P5x cells, with rucaparib 20 µM, 100% = cells with rucaparib alone) is 113% (inactive); in [13] (at 0.00122 µM, OCI-P5x cells, without rucaparib) it was 102% (inactive); in assay [13] (at 0.00488 µM, OCI-C5x cells, with rucaparib 10 µM, 100% = cells with rucaparib alone), 110% (inactive); in assay [13] (at 0.00488 µM, OCI-C5x cells, without rucaparib), 120% (inactive); in assay [13] (at 0.00488 µM, OCI-P5x cells, with rucaparib 20 µM, 100% = cells with rucaparib alone), 107% (inactive); in assay [13] (at 0.00488 µM, OCI-P5x cells, without rucaparib), 105% (inactive). Moreover, the viability in assay [13] (at 0.0195 µM, OCI-C5x cells, with rucaparib 10 µM, 100% = cells with rucaparib alone) was 115% (inactive); in assay [13] (at 0.0195 µM, OCI-C5x cells, without rucaparib) it was 104% (inactive); in assay [13] (at 0.0195 µM, OCI-P5x cells, with rucaparib 20 µM, 100% = cells with rucaparib alone), 104% (inactive); in assay [13] (at 0.0195 µM, OCI-P5x cells, without rucaparib) it was 104% (inactive); in assay [13] (at 0.0781 µM, OCI-C5x cells, with rucaparib 10 µM, 100% = cells with rucaparib alone), 108% (inactive); in [13] (at 0.0781 µM, OCI-C5x cells, without rucaparib), 112% (inactive). Also, the viability is 102% (inactive) in assay [13] (at 0.0781 µM, OCI-P5x cells, with rucaparib 20 µM, 100% = cells with rucaparib alone); 93.6% (active) in [13] (at 0.0781 µM, OCI-P5x cells, without rucaparib); 113% (inactive) in assay [13] (at 0.313 µM, OCI-C5x cells, with rucaparib 10 µM, 100% = cells with rucaparib alone); 113% (inactive) in [13] (at 0.313 µM, OCI-C5x cells, without rucaparib); 99.9% (active) in assay [13] (at 0.313 µM, OCI-P5x cells, with rucaparib 20 µM, 100% = cells with rucaparib alone); 89.3% (active) in [13] (at 0.313 µM, OCI-P5x cells, without rucaparib). For the same compound, the viability was 113% (inactive) in assay [13] (at 1.25 µM, OCI-C5x cells, with rucaparib 10 µM, 100% = cells with rucaparib alone); 109% (inactive) in assay [13] (at 1.25 µM, OCI-C5x cells, without rucaparib); 94.5% (active) in assay [13] (at 1.25 µM, OCI-P5x cells, with rucaparib 20 µM, 100% = cells with rucaparib alone); 87.7% (active) in assay [13] (at 1.25 µM, OCI-P5x cells, without rucaparib); 114% (inactive) in assay [13] (at 5 µM, OCI-C5x cells, with rucaparib 10 µM, 100% = cells with rucaparib alone); 107% (inactive) in assay [13] (at 5 µM, OCI-C5x cells, without rucaparib). Besides, the viability was 84.8% (active) in [13] (at 5 µM, OCI-P5x cells, with rucaparib 20 µM, 100% = cells with rucaparib alone) and 76.9% (active) in [13] (at 5 µM, OCI-P5x cells, without rucaparib).

On to `NC1(C(=O)N[C@@H](CCO)c2ccc(Cl)cc2)CCN(c2ncnc3[nH]ccc23)CC1`, for which the half-maximal activity concentration (AC50) was 14.8 µM (active) in assay [1]; 14.8 µM (active) in assay [2]; 0.662 µM (active) in [3]; 1.48 µM (active) in [4]; 2.09 µM (active) in assay [5]. Besides, the IC50 in [8] was 3.72 µM (active).

`CC#CCn1c(N2CCC[C@@H](N)C2)nc2c1c(=O)n(Cc1nc(C)c3ccccc3n1)c(=O)n2C`: the outcome in assay [1], in assay [2], in [4], in assay [5], in assay [6] and in [7] was inactive. Besides, the outcome in [8] was inactive.

On to `Clc1ccc(C2(c3ccc(-c4cn[nH]c4)cc3)CCNCC2)cc1`, for which the AC50 in assay [1] is 18.6 µM (active); in [4], 14.8 µM (active); in assay [5], 10.5 µM (active). The compound was called inactive in assay [2] and in [6]. For the same compound, the values for the fold change in [10] (setting [14]) and in assay [10] (setting [15]) were 0.914 (inactive) and 1.06, respectively. In addition, the cell count is 2520 in assay [10] (setting [16]) and 2760 in assay [10] (setting [17]). Moreover, the results for the z-score in assay [11] (setting [18]) and in assay [11] (setting [19]) were 5.75 (active) and -3.02, respectively.

As to `N#CC1(c2ccc(NC(=O)c3cccnc3NCc3ccncc3)cc2)CCCC1`, the compound was classed as inactive in [1], in [2], in assay [4], in assay [5], in [6] and in assay [7]. Moreover, the call in assay [8] was inactive. Moreover, the fold change is 0.862 (inactive) in assay [10] (setting [14]) and 1.08 in [10] (setting [15]). Besides, the values for the cell count in assay [10] (setting [16]) and in assay [10] (setting [17]) were 6630 and 7700, respectively. In addition, the z-score in [11] (setting [18]) was -0.704 (inactive); in [11] (setting [19]), 0.694.
